Many of the other results were omitted from the sample, so hits are more common in it than they were.
KDM5B inhibitor = blocks human KDM5B histone demethylase activity. hit rate 2.6% among 220,000. KDM5B demethylase, FDH-coupled NADH fluorescence (FDH is formaldehyde dehydrogenase). Potency, µM (titrated, usually from 57.7 µM), actives largely listed as inhibitors; active means well fitted inhibition curve with a large enough effect; further: 0% is about no effect; nearly all actives have a fitted effect of over 70% in size
Target sequence (Q9UGL1 whole entry, looked up): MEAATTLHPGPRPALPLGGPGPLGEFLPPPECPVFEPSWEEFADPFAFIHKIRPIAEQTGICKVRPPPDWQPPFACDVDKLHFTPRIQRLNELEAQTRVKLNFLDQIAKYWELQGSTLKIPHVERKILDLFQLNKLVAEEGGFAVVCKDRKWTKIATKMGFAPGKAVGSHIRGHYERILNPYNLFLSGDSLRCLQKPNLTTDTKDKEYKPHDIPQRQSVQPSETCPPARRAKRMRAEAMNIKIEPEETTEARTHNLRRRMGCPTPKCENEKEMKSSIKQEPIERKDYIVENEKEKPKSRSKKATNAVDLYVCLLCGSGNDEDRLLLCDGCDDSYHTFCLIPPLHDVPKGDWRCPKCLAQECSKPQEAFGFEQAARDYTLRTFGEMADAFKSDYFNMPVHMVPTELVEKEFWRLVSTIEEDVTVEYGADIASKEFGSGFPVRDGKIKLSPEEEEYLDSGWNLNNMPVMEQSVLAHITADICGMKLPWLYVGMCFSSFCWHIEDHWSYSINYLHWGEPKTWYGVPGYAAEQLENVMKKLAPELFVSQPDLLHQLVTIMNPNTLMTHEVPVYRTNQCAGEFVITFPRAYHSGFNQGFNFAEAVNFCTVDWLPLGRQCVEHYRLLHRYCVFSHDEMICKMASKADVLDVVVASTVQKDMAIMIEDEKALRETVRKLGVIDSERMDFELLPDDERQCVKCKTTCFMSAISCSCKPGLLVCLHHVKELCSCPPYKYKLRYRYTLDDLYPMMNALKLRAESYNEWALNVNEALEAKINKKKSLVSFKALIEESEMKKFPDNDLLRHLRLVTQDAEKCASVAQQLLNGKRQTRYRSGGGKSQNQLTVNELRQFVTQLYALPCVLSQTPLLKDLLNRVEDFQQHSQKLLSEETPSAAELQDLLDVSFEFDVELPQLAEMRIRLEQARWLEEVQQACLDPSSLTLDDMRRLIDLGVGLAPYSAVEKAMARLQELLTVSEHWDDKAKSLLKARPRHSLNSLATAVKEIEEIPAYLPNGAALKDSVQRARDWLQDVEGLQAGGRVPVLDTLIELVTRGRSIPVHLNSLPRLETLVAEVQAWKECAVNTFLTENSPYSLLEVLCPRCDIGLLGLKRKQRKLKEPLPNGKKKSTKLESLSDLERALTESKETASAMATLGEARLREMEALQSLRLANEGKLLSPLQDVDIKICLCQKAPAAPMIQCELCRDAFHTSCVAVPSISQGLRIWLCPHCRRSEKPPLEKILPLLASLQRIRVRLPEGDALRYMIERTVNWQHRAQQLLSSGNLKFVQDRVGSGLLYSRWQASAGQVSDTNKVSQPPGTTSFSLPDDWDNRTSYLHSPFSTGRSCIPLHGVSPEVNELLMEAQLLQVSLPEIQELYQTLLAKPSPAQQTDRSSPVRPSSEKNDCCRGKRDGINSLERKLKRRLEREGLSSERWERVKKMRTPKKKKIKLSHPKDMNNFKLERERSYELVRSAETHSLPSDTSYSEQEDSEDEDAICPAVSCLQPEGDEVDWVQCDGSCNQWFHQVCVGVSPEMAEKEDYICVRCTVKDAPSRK
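Compound dilutions met 200 nM (final) KDM5BΔAP for 10 min at room temperature before substrate addition. The substrate mix held 12.5 µM H3K4me3 with cofactors 25 µM α-ketoglutarate and 50 µM Fe²⁺. NADH signal gain over 30 min defined activity.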
Active calls of the source: *. Potency means the concentration at half of the fitted maximal effect.

How did COc1ccc(C2=NOC3(CCN([S+](=O)([O-])c4cccc(OC)c4)C3)C2)cc1 (stereo not drawn) do in these assays?
KDM5B inhibitor: inactive

Results for CC(=O)Nc1cccc(-c2nccc3c(=O)cc(N4CCOCC4)oc23)c1 ?
KDM5B inhibitor: 35.5µM*

What do the screens show for `COc1ccc(C(=O)N2CC(c3nnc(-c4ccncc4)o3)C3(CCOCC3)C2)cc1F` (stereo not drawn)?
KDM5B inhibitor: inactive

How did CN(Cc1cccnc1)C(=O)CCC1CCN(S(=O)(=O)c2ccccc2)CC1 do in these assays?
KDM5B inhibitor: inactive

How did Cc1nnc([C@@H]2CC(F)(F)CN2C(=O)c2conc2C)o1 do in these assays?
KDM5B inhibitor: inactive

How did O=C(Cc1c[nH]c2ncc(-c3cccc(CO)c3)cc12)N1CCOCC1 do in these assays?
KDM5B inhibitor: 28.2µM*

How did Cc1ccccc1Cn1cc(-c2ccncc2)cc1C(=O)NC(C)c1ccccn1 (stereo not drawn) do in these assays?
KDM5B inhibitor: 31.6µM*

Results for CN(C)C[C@@H]1CN(C)C[C@H]1NC(=O)Cc1cccc(Cl)c1 ?
KDM5B inhibitor: inactive

What do the screens show for `Cc1cc(-c2cc3c(ccn3C(C)C)c(C(=O)NCc3c(C)cc(C)[nH]c3=O)n2)ccn1`?
KDM5B inhibitor: inactive

How did O=C(NCCc1ccccc1)c1ccc(N2CC3CC(C2)[C@H]2CCCC(=O)N2C3)nc1 (stereo partly drawn) do in these assays?
KDM5B inhibitor: inactive

What do the screens show for `COc1cc(-c2ccnc3nc(-c4ccco4)nn23)cc(OC)c1OC`?
KDM5B inhibitor: 25.1µM*

What do the screens show for `CC(NC(=O)Cc1csc2nc(-c3ccccc3)cn12)c1ccc(S(C)(=O)=O)cc1` (stereo not drawn)?
KDM5B inhibitor: inactive

Results for CC(C)NC(=O)c1cn(-c2ccccc2)nc1-c1cccnc1 ?
KDM5B inhibitor: inactive

How did Cc1nn(CC(=O)N2CCN(c3ccc(Cl)cc3)CC2)c(=O)c2nc(C(C)C)sc12 do in these assays?
KDM5B inhibitor: inactive

How did CC1CCN(S(=O)(=O)c2ccc3c(c2)CCC(=O)N3CC(=O)N2CCC3(CC2)OCCO3)CC1 do in these assays?
KDM5B inhibitor: inactive

Results for Cc1ccc(NS(=O)(=O)c2cccc(C(=O)Nc3ccc4oc(C)nc4c3)c2)cc1 ?
KDM5B inhibitor: inactive

How did Cc1ccccc1N1CCN(C(=O)c2noc(-c3ccc[nH]c3=O)n2)CC1 do in these assays?
KDM5B inhibitor: 28.2µM*

What do the screens show for `CC1CCN(CCc2nc3c([nH]2)CC(C)(C)CNC3=O)CC1`?
KDM5B inhibitor: inactive

How did CCN(CC)CCNc1nc(C)c2c(c1C#N)CCCC2 do in these assays?
KDM5B inhibitor: inactive

Results for O=C1CCCC2=C1C(c1ccc(Cl)c(Cl)c1)n1nnnc1N2 (stereo not drawn) ?
KDM5B inhibitor: inactive

What do the screens show for `COc1ccc(-c2ccc3nnc(CNC(=O)c4cccn4C)n3n2)cc1`?
KDM5B inhibitor: 28.2µM*

How did O=C(O)c1ccc(CN2C[C@@H](F)[C@@H](OCc3nc4ccc(C(F)(F)F)cc4[nH]3)C2)cc1 do in these assays?
KDM5B inhibitor: inactive

How did NC1CCc2nn(CC(=O)NCc3ccc4c(c3)OCO4)c(=O)n2CC1 (stereo not drawn) do in these assays?
KDM5B inhibitor: 10µM*

How did CC(C)(C)c1ccc(O)c(NC(=O)c2cc[n+]([O-])cc2)c1 do in these assays?
KDM5B inhibitor: inactive

Results for CCOc1cc(C2Nc3ccc(C)cc3[C@H]3OCCC[C@@H]23)cc(Br)c1O (stereo partly drawn) ?
KDM5B inhibitor: inactive

Results for Cc1ccc(NC(=O)Cn2c(=O)c3c(ncn3Cc3ccccc3)n(Cc3ccccc3)c2=O)cc1F ?
KDM5B inhibitor: inactive

What do the screens show for `Cc1ccnc(N2CCC(O)(c3ccc(F)cc3)CC2)n1`?
KDM5B inhibitor: 28.2µM*

What do the screens show for `COc1ccc(CN2Cc3[nH]nc(-c4cccc(OC)c4OC)c3CC2=O)cc1`?
KDM5B inhibitor: inactive

Results for COc1ccc2ncc(C#N)c(Nc3cc(OC)c(OC)c(OC)c3)c2c1 ?
KDM5B inhibitor: inactive

How did O=C1CC(c2ccc(Cl)cc2)c2sc(C(=O)O)c(-c3ccc(F)cc3)c2N1 (stereo not drawn) do in these assays?
KDM5B inhibitor: inactive

How did CC1(c2noc(C3CC3)n2)CCN(C(=O)CCc2nc3ccc(Cl)cc3[nH]2)CC1 do in these assays?
KDM5B inhibitor: inactive

What do the screens show for `O=C(c1cccs1)N1CC[C@@H]2COCCN(Cc3cccnc3)[C@@H]2C1`?
KDM5B inhibitor: inactive

What do the screens show for `Cc1ccsc1C(=O)NCCSC1CCCC1`?
KDM5B inhibitor: inactive

How did CSCC[C@@H]1NC(=O)c2cc(NC(=O)c3ccc4ccn(C)c4c3)ccc2NC1=O do in these assays?
KDM5B inhibitor: 25.1µM*

How did O=S(=O)(Cc1ccccc1)N1CCC(N2CC(OCC3CC3)C23CCOCC3)CC1 (stereo not drawn) do in these assays?
KDM5B inhibitor: inactive

What do the screens show for `COc1ccc(NC(=O)N2CCc3nc(-c4cccc(F)c4)[nH]c3C2)cc1`?
KDM5B inhibitor: inactive

Results for O=C1NC[C@@H](CCC(=O)N2CCN(c3ccccc3)CC2)N2C[C@@H](NCc3ccccn3)C[C@@H]12 ?
KDM5B inhibitor: inactive

How did C[C@]1(CO)C2CC[C@@H](O)[C@@H](CC(=O)NCc3ccccc3)[C@]2(C)CC[C@H]1OC(=O)NC1CCCCC1 (stereo partly drawn) do in these assays?
KDM5B inhibitor: inactive

How did COc1ccc(-c2cc3nc4c(c(=O)n3[nH]2)CCN(C(=O)COc2ccccc2C)C4)cc1 do in these assays?
KDM5B inhibitor: 31.6µM*

Results for COc1ccc(Cn2c(-n3nc(C)cc3C)nc3c2c(=O)n(CC(N)=O)c(=O)n3C)cc1 ?
KDM5B inhibitor: inactive

How did CN1CCN(c2nc3c(c(=O)[nH]2)CCN(Cc2ccc(F)cc2F)CC3)CC1 do in these assays?
KDM5B inhibitor: inactive

How did N#Cc1ccccc1OCC(=O)c1ccc2ccccc2c1 do in these assays?
KDM5B inhibitor: inactive

How did Cc1nn2c(c1-c1cccnc1N1CCOCC1)N(C(=O)c1cc3ccccc3n1C)CCC2 do in these assays?
KDM5B inhibitor: inactive

What do the screens show for `Cc1ccc2oc(C(=O)NC3CCS(=O)(=O)C3)cc(=O)c2c1` (stereo not drawn)?
KDM5B inhibitor: inactive

Results for COc1ccc(-c2cc(N3CCC(NC(=O)CCc4ccccc4OC)CC3)n[nH]2)cc1 ?
KDM5B inhibitor: inactive

What do the screens show for `CC(C)c1ccc(NC(=O)CSc2nc3ncccc3[nH]2)cc1`?
KDM5B inhibitor: inactive

Results for Cc1cc(Cn2cc3c4c(cccc42)[C@H](CC(C)C)N[C@H](C(=O)NCCN2CCOCC2)C3)no1 ?
KDM5B inhibitor: inactive

How did Cc1cccc(OCC(=O)NC2CCN(c3cc(C(F)(F)F)ncn3)CC2)c1 do in these assays?
KDM5B inhibitor: inactive

What do the screens show for `CN(C)CC(=O)N1CCC2(C1)CN(C)c1ccc(C(=O)NCc3cccs3)cc12` (stereo not drawn)?
KDM5B inhibitor: 39.8µM*

Results for CCOCCCNC(=O)C(CC)c1ccccc1 (stereo not drawn) ?
KDM5B inhibitor: inactive

How did Cc1ccccc1N1CCN(C(=O)c2cc3ccccc3[nH]2)CC1 do in these assays?
KDM5B inhibitor: inactive

How did CC(C)(C)C(=O)Nc1ccc2oc(-c3ccc(F)cc3)nc2c1 do in these assays?
KDM5B inhibitor: inactive

Results for Cc1nn(C)c(C)c1CCC(=O)Nc1nc(C(C)C)cs1 ?
KDM5B inhibitor: inactive

What do the screens show for `OCc1ccc(-c2ccc3nnc(-c4ccccn4)n3n2)cc1`?
KDM5B inhibitor: 31.6µM*

How did Cc1cc(C(=O)N2CCCC2)n[nH]1 do in these assays?
KDM5B inhibitor: inactive

How did O=C(NCc1ccccc1S(=O)(=O)N1CCOCC1)c1ccc(Cl)cc1O do in these assays?
KDM5B inhibitor: inactive

What do the screens show for `CC(=O)N1CCC(N2C[C@H](O)C[C@H]2c2nc(-c3ccccn3)no2)CC1`?
KDM5B inhibitor: inactive

Screening results from PubChem.
